# Screen size: about 330,000 compounds; about 1,300 (0.39%) were called active. The sample holds actives, similar compounds and a random draw of the others, so the mix is not that of the screen. A number with no mark means an inactive call.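 The calls were made as follows: active = percent inhibition above a cutoff equal to the mean of all tested compounds plus 3 SD (cut at about 15% in these data); inactive = the rest.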
# Biological target: Protein-arginine deiminase type-4 (Homo sapiens) (UniProt Q9UM07)
# Test: protein arginine deiminase 4 enzyme blockade – biochemical, fluorescence polarization, 1536-well format, primary screen (AID 485272);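 also: 0% = PAD4 with RCA probe and DMSO and 100% = probe without PAD4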
# Settings: recombinant PAD4, RCA probe fluorescence polarization; at 6.36 µM; stronger effect = higher value
# Sequence of Protein-arginine deiminase type-4 (Homo sapiens) (Q9UM07 whole entry, looked up): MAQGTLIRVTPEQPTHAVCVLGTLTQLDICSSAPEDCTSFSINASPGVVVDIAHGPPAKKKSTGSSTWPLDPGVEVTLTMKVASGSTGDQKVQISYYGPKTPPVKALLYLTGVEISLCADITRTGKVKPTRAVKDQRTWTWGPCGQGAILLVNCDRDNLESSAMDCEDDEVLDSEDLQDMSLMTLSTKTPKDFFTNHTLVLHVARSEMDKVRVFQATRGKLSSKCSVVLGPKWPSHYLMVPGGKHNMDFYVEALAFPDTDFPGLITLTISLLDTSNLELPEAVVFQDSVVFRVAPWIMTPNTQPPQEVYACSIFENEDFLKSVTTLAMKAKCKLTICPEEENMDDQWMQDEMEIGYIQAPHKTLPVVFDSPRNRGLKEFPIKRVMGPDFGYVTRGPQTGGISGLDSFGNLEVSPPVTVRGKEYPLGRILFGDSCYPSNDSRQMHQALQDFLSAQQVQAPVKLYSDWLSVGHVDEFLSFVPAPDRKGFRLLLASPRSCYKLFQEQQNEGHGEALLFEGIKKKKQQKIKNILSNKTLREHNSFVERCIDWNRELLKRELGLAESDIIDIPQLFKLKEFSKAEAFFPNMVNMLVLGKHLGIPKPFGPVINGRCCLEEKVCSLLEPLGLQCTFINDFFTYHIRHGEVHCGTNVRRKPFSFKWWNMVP
row,Structure (SMILES),inhibition
1,O=C1c2oc3ccc(Br)cc3c(=O)c2C(c2cccc(F)c2)N1CCO (stereo not given),-4.97%
2,COCCCNC(=S)N1CCCC(c2nc3cc(C)c(C)cc3[nH]2)C1 (stereo not given),-0.08%
3,CC(C)(C)NC(=O)NC(=O)COC(=O)C1(C)CC1(Cl)Cl (stereo not given),-0.93%
4,COCCCNC(NC(=O)c1ccc(C)cc1)C(Cl)(Cl)Cl (stereo not given),-2.56%
5,CC(NCCO)C(=O)C12CC3CC(CC(C3)C1)C2 (stereo not given),-1.18%
6,O=C(O)COCC(=O)NCc1csc2ccc(Cl)cc12,-2.02%
7,OC1CSc2nc3ccccc3n2C1 (stereo not given),-1.87%
8,CC1(OC(=O)CCc2ccccc2)C(=O)C=C2C=C(c3ccc(C#N)cc3)N(CCc3ccccn3)C=C2C1=O (stereo not given),-12.6%
9,CC(C)CNC(=S)NC(=O)c1ccc(Cl)cc1,3.77%
10,COCCN1C=C2C(=O)C(C)(OC(=O)C3CCCC3)C(=O)C=C2C=C1c1ccsc1 (stereo not given),17.8% (active)
11,COC(=O)c1ccc(NC(=O)CSc2nncc3ccc(OC)c(OC)c23)cc1,26.1% (active)
12,Cc1cc(C)n(-c2nnc(C)n2NC(=O)c2cccc(Cl)c2)n1,-3.56%
13,CC(C)Cc1nc(Nc2ccc(S(=O)(=O)N3CCCC3)cc2)c2nnn(Cc3ccccc3)c2n1,-3.06%
14,CO[C@H]1[C@@H]2C=CO[C@@H](O[C@H]3O[C@@H](CO)[C@H](O)[C@@H](O)[C@@H]3O)[C@@H]2[C@@]2(CO)O[C@@H]12,1.64%
15,COc1cccc(N2CC(NS(=O)(=O)c3cccs3)CC2=O)c1 (stereo not given),-3.8%
16,O=C(Cn1c2[n+](c3ccc(C(F)(F)F)cc31)CCCCC2)Nc1c(F)cccc1F,-5.07%
17,O=C(CNC1CCCCC1)NCC1(c2ccccc2)CCCC1,-2.33%
18,Cc1ccc(/C=C2\CCn3c2nc2cc(C(=O)O)ccc2c3=O)c(C)c1,-1.1%
19,Cc1c(NC(=O)Nc2ccccc2Cl)sc(=S)n1C,-3.79%
20,CCOC(=O)c1c(N)nn(C(=O)c2ccccc2)c1-c1ccccc1,-9.18%

row,Structure (SMILES),inhibition
1,CC(C)C(=O)N1CC(=O)Nc2ccc(F)cc2C1c1ccc(F)cc1 (stereo not given),4.93%
2,Cc1ccc(NC(=O)Nc2ccc3oc(C)nc3c2)cc1,-0.57%
3,Cc1cc(=O)[nH]c(SCc2cccc(F)c2)n1,3.23%
4,CCC(C)NC(=O)Cn1nc(C(F)(F)F)c2c1CCC2 (stereo not given),0.61%
5,CCCc1cc(=O)[nH]c(SCC(=O)c2cc(C)n(CCC)c2C)n1,1.34%
6,CCc1ccc2c(c1)C1(NN=C(c3ccccc3)S1)C(=O)N2 (stereo not given),-9.11%
7,CC1(OC(=O)C2CCCC2)C(=O)C=C2C=C(c3ccc(C#N)cc3)OC=C2C1=O (stereo not given),4.94%
8,C=CCNC(=O)c1ccccc1NC(=O)c1ccc(Cl)c(S(=O)(=O)Nc2cccc(C)c2C)c1,2.11%
9,C=CCN1C2CCCC1CC(NC(=S)Nc1cccc(OC)c1)C2 (stereo not given),3.98%
10,O=C1CN(C(=O)CN2C(=O)NC3(CCCCC3)C2=O)c2ccccc2N1,1.47%
11,COC(=O)CCCC1=CC2=CC(=O)C(C)(OC(=O)c3cccs3)C(=O)C2=CN1c1cccc(C#N)c1 (stereo not given),4.64%
12,COc1ccc(CNC(=O)COc2cccnc2[N+](=O)[O-])cc1,1.13%
13,COc1ccc(CCn2ccc(O)c(Cc3ccc(Cl)cc3Cl)c2=O)cc1OC,2.71%
14,Cc1c(C(=O)Nc2cccc(Cl)c2)cn2c(nc3ccccc32)c1C#N,-8.49%
15,CC(=O)Oc1cccc(N2C(=O)CC(Nc3ccc(N4CCOCC4)cc3)C2=O)c1 (stereo not given),37.4% (active)
16,Cc1nc2ccc(NC(=O)C(F)(F)F)cc2o1,27.5% (active)
17,COc1ccc(OC)c(CNC(=O)C2CCCN(c3nc4ccccc4o3)C2)c1 (stereo not given),0.33%
18,O=C(CN1C(=O)CCS(=O)(=O)c2ccccc21)NCc1ccc(F)cc1,-1.88%
19,Cc1cc(N=Nc2ccc3ccccc3c2)ccc1O,1.91%
20,c1ccc2c(C[n+]3csc4ccccc43)cccc2c1,58.5% (active)

row,Structure (SMILES),inhibition
1,COc1cccc(NC(=O)C2c3cc(OC)c(OC)cc3C(=O)N(C)C2c2cccnc2)c1 (stereo not given),69.3% (active)
2,CC1=NN(C(C)C)C(=O)C1,-8.28%
3,COc1ccc(C)cc1Nc1nc(C)nc2c1oc1ccccc12,1.33%
4,CC(=O)n1c(C=Nc2ccccc2)c(O)c2ccccc21,-8.69%
5,Cc1ccc2c(c1)-c1c(ssc1=S)C(C)(C)N2C(=O)CN1C(=O)c2ccccc2C1=O,0.29%
6,COC(=O)c1cc2c(N)c(C(=O)c3ccc(Cl)cc3)sc2nc1C(OC)OC,0.06%
7,COC(=O)CCCC1=CC2=CC(=O)C(C)(OC(=O)c3cccs3)C(=O)C2=CN1CC1CC1 (stereo not given),18.5% (active)
8,CCOC(=O)c1cc(NC(=O)SCC(=O)O)c(C)nc1C,2.33%
9,Cc1nn(C)c(C)c1NS(=O)(=O)c1ccc(OC(F)(F)F)cc1,-4.79%
10,CS/C(=C\C(=O)c1ccco1)Nc1ccccc1Cl,0.03%
11,CCOC(=O)c1ccc(NNC(C)=O)c([N+](=O)[O-])c1,-2.2%
12,CCOc1ccc(NS(=O)(=O)c2ccc(Cl)c(C(=O)N(C)Cc3cccnc3)c2)cc1,6.71%
13,Cn1c(Nc2cccc(Cl)c2)nc2ccccc21,22.6% (active)
14,CC(=O)Oc1ccccc1C(=O)Nc1ncc([N+](=O)[O-])s1,21.3% (active)
15,CC1CN(c2nc(-c3ccccc3)nnc2-c2ccccc2)CC(C)O1 (stereo not given),-2.42%
16,COc1cc(OC)c(C(=O)Nc2ccc(N(C)C)cc2)cc1OC,-1.49%
17,CC(C)(C)NC(=O)NC(=O)COC(=O)CCC1CCCCC1,41.1% (active)
18,CCC(CO)Oc1cc(NCc2ccccc2)c2ncn(C3CCCC3)c2c1 (stereo not given),-6.94%
19,O=C1CCCC2=C1C(c1cccs1)n1nc(SCc3ccccc3)nc1N2 (stereo not given),-0.55%
20,CCOC(=O)C1CCN(C(=O)CC2C(=O)N(Cc3ccccc3)C(C)c3nc4ccccc4n32)CC1 (stereo not given),-2.42%

# Source: PubChem BioAssay AID485272 (The Scripps Research Institute Molecular Screening Center, 2010)
